This passage reports composite z-score and z-score results from PubChem BioAssay.

Test [1] in a line: binders of probe aFSTL3 on microarray, primary screen, stem cell growth factor project, biochemical, small-molecule microarray, fluorescence 635/667 (AID 1064).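 Also: measures binding of the biotinylated anti-FSTL3 antibody to printed compounds.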 Conditions: higher = more signal.
Test [2] can be described thus: binders from COS7 lysate, DM2A8 probe, primary screen, torsin A project, cell lysate, small-molecule microarray, fluorescence 635/667 (AID 1065). The conditions noted are these: higher = more signal, COS7 lysate expressing mutant human TOR1A.
Test [3] is described as follows: binders of probe aFGF2 on microarray, primary screen, stem cell growth factor project, biochemical, small-molecule microarray, fluorescence 635/667 (AID 1067).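 Also: measures binding of biotinylated aFGF2 protein to printed compounds on slides; z-score merges feature fluorescence and signal-to-noise across triplicate slides.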 Conditions: higher = more signal.
Test [4] can be described thus: binders of probe aFGF10 on microarray, primary screen, stem cell growth factor project, biochemical, small-molecule microarray, fluorescence 635/667 (AID 1071).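 Also: score merges 667 nm spot intensity and signal to noise from triplicate slides.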 Conditions: higher = more signal.
Test [5] has as its target Neurogenic locus notch homolog protein 2 (Homo sapiens) (UniProt Q04721). Nature of the test: Notch2 binders on small-molecule microarrays, primary screen, biochemical, small-molecule microarray, 635 nm fluorescence, stem cell growth factors (AID 1073). Conditions: Notch2 binding, higher = more signal.
Test [6] concerns the target Pro-neuregulin-1, membrane-bound isoform (Homo sapiens) (UniProt Q02297). Put plainly: NRG1 binders on small-molecule microarrays, primary screen, psychiatric disease protein project, biochemical, small-molecule microarray, fluorescence 635/667 (AID 1075).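 Also: score combines 667 nm spot fluorescence with signal to noise.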 The conditions noted are these: NRG1 binding, 635 nm fluorescence, higher = more signal.
In test [7] the test system is Neuregulin-1 EGF-like domain. Put plainly: binders of neuregulin-1 EGF-like domain, primary screen, biochemical, small-molecule microarray, 635 nm fluorescence (AID 1081).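 Also: binding of the protein to compounds printed on small-molecule microarray slides.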 Conditions: small-molecule microarray binding, higher = more signal.
Test [8] can be described thus: FRG1 promoter luciferase signal modulators, primary screen, FRG1 inhibition for FSHD, cell-based, C2C12 myotubes, firefly/Renilla luciferase, luminescence (AID 1084). The conditions noted are these: higher = more signal, called active from +8 up or from −8 down.
A short description of test [9]: binders of probe aFST on microarray, primary screen, stem cell growth factor project, biochemical, small-molecule microarray, fluorescence 635/667 (AID 1086).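 Also: score merges 667 nm fluorescence with signal-to-noise of each printed compound spot.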 The conditions noted are these: higher = more signal.
Test [10] is described as follows: binders of probe aHhip on microarray, primary screen, stem cell growth factor project, biochemical, small-molecule microarray, fluorescence 635/667 (AID 1087).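 Also: score merges spot fluorescence at 667nm with spot signal to noise ratio.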 The conditions noted are these: higher = more signal.
For test [11], the system named is PRMT1 (protein arginine N-methyltransferase 1). Put plainly: PRMT1 binders on small-molecule microarrays, primary screen, biochemical, small-molecule microarray, 635 nm fluorescence (AID 1088).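 Also: binding of Prmt1 protein to compounds spotted on small-molecule microarray slides.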 The conditions noted are these: small-molecule microarray binding, higher = more signal.
Test [12] in a line: yeast growth modulation, basal conditions, primary screen, YJM789 clinical isolate, OD600, 24 h (AID 1089).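 Also: growth of clinical yeast isolate S. cerevisiae YJM 789 seeded 1000 cells per well; test concentration not given here.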 The conditions noted are these: S. cerevisiae YJM789 growth, higher = more signal, called active from +8 up or from −8 down.
Test [13] in a line: fission yeast growth modulation, primary screen, strain 972, OD600, 24 h, no modulator (AID 1090).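 Also: basal condition with compound alone and no growth modifier present; test concentration not given here.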 Conditions: S. pombe 972 growth, higher = more signal, called active from +8 up or from −8 down.
Test [14] in a line: S. cerevisiae growth modulation with rapamycin, primary screen, strain BY4716, OD600, 96 h (AID 1091). Also: test concentration not given here. Conditions: higher = more signal, called active from +8 up or from −8 down.
In test [15] the target is Torsin-1A-interacting protein 2 (Homo sapiens) (UniProt Q8NFQ8). Nature of the test: LULL1 binders on small-molecule microarray, primary screen, cell lysate, human LULL1 lysate, 635/667 nm fluorescence (AID 1092).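 Also: probe is lysate of COS7 cells overexpressing human LULL1; score merges per-feature 667 nm fluorescence with signal-to-noise.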 Conditions: hLULL1 lysate binding, 635 nm fluorescence, higher = more signal.
Test [16] is described as follows: E. coli growth modulation, two-sided OD650, primary screen, E. coli filamentation project, strain DRC41, 24 h (AID 1093).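 Also: MC1000 strain lacking acrAB efflux and sulA so SOS filamentation is blocked; test concentration not given here.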 Conditions: OD650, 24 h, higher = more signal, called active from +8 up or from −8 down.
A short description of test [17]: small-molecule microarray binders of probe aLefty2, primary screen, biochemical, biotinylated probe, 635/667 nm fluorescence (AID 1094).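 Also: score merges spot fluorescence near 667 nm with spot signal-to-noise ratio.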 The conditions noted are these: higher = more signal.
In test [18] the test system is Noggin (protein binding on small-molecule microarray). Nature of the test: Noggin binders on small-molecule microarray, primary screen, biochemical, 635/667 nm fluorescence (AID 1095).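 Also: score merges 667 nm feature fluorescence with signal to noise over triplicate slides.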 Conditions: 635 nm fluorescence, higher = more signal.
In test [19] the target is Neurogenic locus notch homolog protein 3 (Homo sapiens) (UniProt Q9UM47). Nature of the test: NOTCH3 binders on small-molecule microarray, primary screen, biochemical, 635/667 nm fluorescence (AID 1096). The conditions noted are these: NOTCH3 binding, 635 nm fluorescence, higher = more signal.
Sequence of Neurogenic locus notch homolog protein 3 (Homo sapiens) (Q9UM47 whole entry, looked up): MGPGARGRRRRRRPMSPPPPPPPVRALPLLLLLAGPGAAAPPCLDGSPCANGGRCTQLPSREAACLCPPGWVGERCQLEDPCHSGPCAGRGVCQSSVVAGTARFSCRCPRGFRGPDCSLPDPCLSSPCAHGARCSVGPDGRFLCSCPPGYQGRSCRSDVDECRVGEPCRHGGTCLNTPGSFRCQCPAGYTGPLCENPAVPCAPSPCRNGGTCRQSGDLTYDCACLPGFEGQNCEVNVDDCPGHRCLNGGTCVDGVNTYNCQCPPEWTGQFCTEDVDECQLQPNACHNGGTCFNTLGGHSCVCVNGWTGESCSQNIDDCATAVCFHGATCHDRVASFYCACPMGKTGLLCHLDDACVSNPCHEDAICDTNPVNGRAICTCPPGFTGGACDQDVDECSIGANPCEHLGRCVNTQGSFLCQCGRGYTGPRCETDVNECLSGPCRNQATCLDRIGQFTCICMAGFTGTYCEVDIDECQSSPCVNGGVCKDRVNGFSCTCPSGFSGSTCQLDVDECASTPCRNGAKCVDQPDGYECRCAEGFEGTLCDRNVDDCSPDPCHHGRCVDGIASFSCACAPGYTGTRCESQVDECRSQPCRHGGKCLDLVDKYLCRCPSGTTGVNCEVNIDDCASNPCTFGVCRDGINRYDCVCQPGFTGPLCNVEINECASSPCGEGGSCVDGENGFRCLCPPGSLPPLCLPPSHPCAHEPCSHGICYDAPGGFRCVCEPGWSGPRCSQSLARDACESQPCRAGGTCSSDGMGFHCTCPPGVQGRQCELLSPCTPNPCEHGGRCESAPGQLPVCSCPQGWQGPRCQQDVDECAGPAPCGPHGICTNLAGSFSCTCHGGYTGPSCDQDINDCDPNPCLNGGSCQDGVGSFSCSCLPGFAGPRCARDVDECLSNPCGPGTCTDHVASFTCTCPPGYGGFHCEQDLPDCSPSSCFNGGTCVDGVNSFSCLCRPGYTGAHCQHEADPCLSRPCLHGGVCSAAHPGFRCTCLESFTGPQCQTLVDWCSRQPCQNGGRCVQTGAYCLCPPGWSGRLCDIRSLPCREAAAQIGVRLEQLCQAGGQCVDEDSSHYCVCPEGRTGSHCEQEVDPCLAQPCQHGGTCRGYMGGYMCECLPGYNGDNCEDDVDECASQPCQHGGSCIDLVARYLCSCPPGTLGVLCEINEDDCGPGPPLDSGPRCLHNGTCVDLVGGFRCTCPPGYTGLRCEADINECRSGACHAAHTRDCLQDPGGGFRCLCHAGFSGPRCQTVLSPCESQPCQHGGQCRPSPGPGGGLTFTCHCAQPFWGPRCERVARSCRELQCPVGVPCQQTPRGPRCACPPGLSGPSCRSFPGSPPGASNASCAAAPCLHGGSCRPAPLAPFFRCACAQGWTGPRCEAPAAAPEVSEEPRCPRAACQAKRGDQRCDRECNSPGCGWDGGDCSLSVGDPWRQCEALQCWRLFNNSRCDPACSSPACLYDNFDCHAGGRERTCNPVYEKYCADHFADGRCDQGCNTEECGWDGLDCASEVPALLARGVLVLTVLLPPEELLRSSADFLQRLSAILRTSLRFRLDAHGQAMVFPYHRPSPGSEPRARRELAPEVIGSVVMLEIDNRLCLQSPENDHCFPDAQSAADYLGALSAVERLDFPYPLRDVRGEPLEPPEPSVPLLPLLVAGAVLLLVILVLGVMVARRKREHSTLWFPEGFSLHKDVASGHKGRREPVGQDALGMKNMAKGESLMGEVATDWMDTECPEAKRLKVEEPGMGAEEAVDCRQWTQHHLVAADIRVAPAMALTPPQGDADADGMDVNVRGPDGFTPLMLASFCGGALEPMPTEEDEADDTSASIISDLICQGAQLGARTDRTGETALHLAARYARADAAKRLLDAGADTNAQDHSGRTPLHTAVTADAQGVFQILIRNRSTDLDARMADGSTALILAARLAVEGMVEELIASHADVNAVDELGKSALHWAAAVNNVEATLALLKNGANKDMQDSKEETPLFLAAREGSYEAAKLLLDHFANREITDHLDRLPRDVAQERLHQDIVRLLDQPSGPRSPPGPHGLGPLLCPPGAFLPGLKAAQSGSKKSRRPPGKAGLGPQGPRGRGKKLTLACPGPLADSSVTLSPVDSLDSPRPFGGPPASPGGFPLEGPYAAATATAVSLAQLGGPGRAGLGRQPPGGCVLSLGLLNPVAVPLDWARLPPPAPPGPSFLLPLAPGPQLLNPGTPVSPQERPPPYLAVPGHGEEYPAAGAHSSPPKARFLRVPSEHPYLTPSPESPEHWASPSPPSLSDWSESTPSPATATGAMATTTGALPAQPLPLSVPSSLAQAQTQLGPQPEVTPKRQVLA
Test [20] is described as follows: small-molecule microarray binders of probe aEGFR, primary screen, biochemical, biotinylated probe, 635/667 nm fluorescence (AID 1097).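 Also: probe is a biotinylated anti-EGFR antibody binding compounds printed on slides; score combines fluorescence near 667 nm and signal to noise of each spot.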 The conditions noted are these: higher = more signal.

Active and inactive are the calls of the source.

Sequence of Neurogenic locus notch homolog protein 2 (Homo sapiens) (Q04721 whole entry, looked up, canonical isoform): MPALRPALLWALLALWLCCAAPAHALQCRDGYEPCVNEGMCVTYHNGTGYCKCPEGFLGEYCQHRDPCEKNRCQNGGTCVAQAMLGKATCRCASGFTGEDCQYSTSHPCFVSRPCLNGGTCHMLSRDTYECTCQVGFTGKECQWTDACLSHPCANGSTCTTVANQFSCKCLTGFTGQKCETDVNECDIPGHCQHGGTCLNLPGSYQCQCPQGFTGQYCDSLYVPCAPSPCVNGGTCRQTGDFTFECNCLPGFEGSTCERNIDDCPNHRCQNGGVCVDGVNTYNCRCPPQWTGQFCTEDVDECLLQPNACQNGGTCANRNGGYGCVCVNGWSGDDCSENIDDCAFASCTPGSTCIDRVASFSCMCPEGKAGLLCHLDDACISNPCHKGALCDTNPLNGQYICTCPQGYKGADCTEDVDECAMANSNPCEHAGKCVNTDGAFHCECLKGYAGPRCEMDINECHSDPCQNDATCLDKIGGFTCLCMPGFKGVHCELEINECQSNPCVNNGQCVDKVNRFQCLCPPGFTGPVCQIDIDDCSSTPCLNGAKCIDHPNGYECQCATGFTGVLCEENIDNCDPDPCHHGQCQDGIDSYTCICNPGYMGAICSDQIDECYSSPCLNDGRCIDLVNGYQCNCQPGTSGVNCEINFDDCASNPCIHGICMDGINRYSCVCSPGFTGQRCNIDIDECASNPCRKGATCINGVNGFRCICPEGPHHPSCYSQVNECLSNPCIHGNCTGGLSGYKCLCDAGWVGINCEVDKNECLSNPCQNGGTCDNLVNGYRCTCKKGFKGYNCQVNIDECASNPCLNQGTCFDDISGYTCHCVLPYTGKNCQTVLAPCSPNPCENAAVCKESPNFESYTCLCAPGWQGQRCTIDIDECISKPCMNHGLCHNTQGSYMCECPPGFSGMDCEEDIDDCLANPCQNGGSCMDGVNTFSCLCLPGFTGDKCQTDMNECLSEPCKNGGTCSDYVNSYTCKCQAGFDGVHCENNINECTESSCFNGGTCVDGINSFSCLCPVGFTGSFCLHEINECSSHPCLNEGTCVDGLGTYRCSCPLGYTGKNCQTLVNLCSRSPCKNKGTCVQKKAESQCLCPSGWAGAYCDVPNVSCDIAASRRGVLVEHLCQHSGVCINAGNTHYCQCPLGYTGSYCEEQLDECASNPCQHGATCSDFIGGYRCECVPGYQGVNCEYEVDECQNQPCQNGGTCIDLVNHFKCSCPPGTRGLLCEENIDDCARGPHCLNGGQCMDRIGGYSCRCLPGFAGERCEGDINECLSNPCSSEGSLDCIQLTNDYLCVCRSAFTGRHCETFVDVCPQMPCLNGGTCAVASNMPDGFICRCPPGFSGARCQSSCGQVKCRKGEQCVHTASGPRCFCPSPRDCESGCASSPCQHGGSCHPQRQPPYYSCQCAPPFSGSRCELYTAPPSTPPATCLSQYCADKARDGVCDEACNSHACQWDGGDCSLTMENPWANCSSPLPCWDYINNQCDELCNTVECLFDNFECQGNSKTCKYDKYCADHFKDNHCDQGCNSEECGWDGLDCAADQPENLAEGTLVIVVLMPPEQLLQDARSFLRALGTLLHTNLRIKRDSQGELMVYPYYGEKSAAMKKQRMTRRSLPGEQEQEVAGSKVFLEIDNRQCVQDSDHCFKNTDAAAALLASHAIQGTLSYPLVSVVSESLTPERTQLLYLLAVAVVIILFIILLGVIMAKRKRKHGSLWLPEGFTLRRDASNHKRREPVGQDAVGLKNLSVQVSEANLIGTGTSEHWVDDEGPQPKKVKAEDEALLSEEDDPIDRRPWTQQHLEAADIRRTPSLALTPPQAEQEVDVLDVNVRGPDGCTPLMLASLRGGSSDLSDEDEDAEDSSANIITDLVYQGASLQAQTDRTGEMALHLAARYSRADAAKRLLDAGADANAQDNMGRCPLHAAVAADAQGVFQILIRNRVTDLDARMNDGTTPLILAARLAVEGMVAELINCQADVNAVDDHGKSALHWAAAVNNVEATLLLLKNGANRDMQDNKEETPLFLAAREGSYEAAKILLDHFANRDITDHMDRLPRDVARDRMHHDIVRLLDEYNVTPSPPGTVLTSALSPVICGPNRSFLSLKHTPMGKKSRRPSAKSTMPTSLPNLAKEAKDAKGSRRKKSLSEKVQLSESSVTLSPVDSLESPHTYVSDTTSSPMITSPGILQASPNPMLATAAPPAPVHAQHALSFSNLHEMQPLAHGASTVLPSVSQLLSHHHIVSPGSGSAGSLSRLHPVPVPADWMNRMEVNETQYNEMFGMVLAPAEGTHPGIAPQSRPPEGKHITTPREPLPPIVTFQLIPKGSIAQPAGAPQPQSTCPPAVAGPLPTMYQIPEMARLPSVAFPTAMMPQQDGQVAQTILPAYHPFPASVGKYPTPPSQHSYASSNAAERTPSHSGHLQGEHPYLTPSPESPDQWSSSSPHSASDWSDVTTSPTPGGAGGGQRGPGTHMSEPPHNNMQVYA

For the molecule `COc1ccc([Si](C)(C)[C@@H]2[C@@H](CC(=O)N3Cc4ccccc4C[C@H]3CO)O[C@]3(C(=O)N(Cc4cccc(N5CCCCC5=O)c4)c4ccccc43)[C@H]2C)cc1`, the composite z-score in test [1] was -0.429; in test [2], 0.569; in [3] it was 0.0207; in test [4], 0.494; in [5] it was 0.523; in test [6], 0.69. Besides, the composite z-score in [7] is 0.899; in test [9], 0.272; in test [10] it was -0.0994; in [11] it was 1.55; in test [15], 1.79; in test [17], -0.0878. The composite z-score is 1.41 in test [18], 1.07 in [19] and -0.0356 in [20]. Further, the z-score in [8] was -2.18 (inactive); in [12], 0.318 (inactive); in test [13], 1.41 (inactive); in [14], 2.4 (inactive); in test [16], 0.73 (inactive).
For `O=C1OCCC=C[C@H]2OC34C=CCN(Cn5nnc6ccccc65)C(=O)[C@H]3N(CCCCCO)C(=O)[C@@H]4C12` (stereo not given in full), the composite z-score in test [1] is 0.122; in test [2], 1.66; in test [3], -0.176; in test [4], -0.328; in [5] it was -0.407; in test [6] it was 2.18. In addition, the composite z-score was 1.48 in test [7]; -0.118 in test [9]; -0.306 in test [10]; -0.285 in [11]; 1.43 in test [15]; -0.0674 in [17]. Further, the results for the composite z-score in [18], in test [19] and in test [20] were -0.825, -0.135 and -0.2, respectively. Further, the z-score in test [8] was -0.21 (inactive); in test [12], -0.0057 (inactive); in [13], -0.439 (inactive); in test [14], -0.506 (inactive); in test [16], 0.141 (inactive).
Take `COC(=O)[C@@]1(Cc2ccc(OC)cc2)[C@H]2c3cc(C(=O)N(C)C)n(CCF)c3C[C@H]2CN1C(=O)c1ccccc1`: the composite z-score in test [1] worked out at 0.999; in test [2], 0.245; in [3], 0.0398; in [4], 0.419; in [5] it was 1.66; in [6], 1.97. In addition, the composite z-score in test [7] was determined as 1.33; in test [9], 0.98; in [10], 0.31; in test [11] it was 0.574; in test [15], 3.24; in [17], 0.411. The composite z-score in [18] is 0.296; in test [19], 1.02; in [20], 0.0986. Moreover, the z-score is -1.11 (inactive) in test [8]; 0.215 (inactive) in [12]; 1.25 (inactive) in test [13]; 0.167 (inactive) in [14]; -0.0418 (inactive) in test [16].
As to `C=CCOc1ccc([C@@H]2CC=C(C(=O)OCC)[C@H](c3cccc(Br)c3)N2S(=O)(=O)c2ccc(C)cc2)cc1`, the composite z-score was 0.474 in test [1]; -0.229 in test [2]; -0.0901 in test [3]; -0.0763 in [4]; -0.672 in test [5]; 0.866 in [6]. The composite z-score in [7] was 0.0455; in test [9], 0.176; in test [10] it was -0.3; in test [11], -0.227; in [15], 0.652; in [17], 0.049. For the same molecule, the figures for the composite z-score in [18], in test [19] and in test [20] were -0.351, -0.32 and -0.0456, respectively. The z-score in [8] was -4.03 (inactive); in test [12], -2.1 (inactive); in test [13], -0.493 (inactive); in [14], 0.196 (inactive); in [16], -0.372 (inactive).
As for `COC(=O)[C@]1(Cc2ccccc2CN=[N+]=[N-])N=C(c2ccc(OCCCO)cc2)O[C@@H]1c1ccccc1CN=[N+]=[N-]`, the composite z-score is 0.409 in test [1]; -0.119 in test [2]; -0.087 in test [3]; 0.013 in [4]; -0.443 in test [5]; 0.726 in test [6]. For the same molecule, the composite z-score in test [7] was 1.28; in [9] it was -0.117; in test [10], -0.0994; in test [11], 0.921; in test [15], 2; in test [17], 0.111. The composite z-score in [18] was 0.435; in [19], -0.253; in test [20], -0.0828. The z-score in [8] is -0.904 (inactive); in test [12], -0.456 (inactive); in test [13], -1.09 (inactive); in [14], 33.5 (active); in test [16], 2.08 (inactive).
For `CCCNC(=O)[C@@]1(Sc2ccc(C)cc2)CC(=O)N(Cc2ccccc2)[C@@H]1c1ccc(CO)cc1I`, the composite z-score in [1] is 1.33; in test [2], -0.0477; in test [3], -0.0917; in test [4] it was -0.008; in test [5] it was 0.367; in test [6], 0.848. Moreover, the composite z-score in [7] was 1.23; in test [9] it was 0.692; in test [10], -0.0346; in test [11], 0.933; in test [15], 0.869; in test [17] it was -0.0866. Moreover, the composite z-score in test [18] was 0.54; in test [19], 0.282; in [20], -0.11. For the same molecule, the z-score in [8] was -1.9 (inactive); in test [12], -1.09 (inactive); in [13] it was -1.46 (inactive); in test [14], 0.605 (inactive); in test [16], 0.605 (inactive).
Regarding `COc1ccccc1CN1C(=O)c2ccccc2[C@@]2(Cc3ccccc3N(C3CC3)C2=O)[C@@H]1c1ccc(CO)cc1`, the composite z-score in test [1] is -0.262; in test [2], -0.804; in test [3] it was -0.107; in test [4], 0.0106; in [5] it was -0.461; in [6], 0.937. The composite z-score is -0.0422 in test [7]; 0.0845 in [9]; -0.164 in test [10]; 0.0943 in [11]; 0.861 in test [15]; -0.0699 in [17]. In addition, the composite z-score in test [18] was -0.2; in [19] it was -0.473; in test [20], -0.181. In addition, the z-score was -0.223 (inactive) in test [8]; -0.245 (inactive) in [12]; -0.384 (inactive) in test [13]; -2.24 (inactive) in [14]; -0.134 (inactive) in test [16].
Turning to `COCCOC(=O)N1C(=O)[C@@]2(c3cc(C#Cc4ccc(OC)cc4)ccc31)[C@H](c1ccc(OCCO)cc1)N1[C@H](c3ccccc3)[C@H](c3ccccc3)OC(=O)[C@H]1[C@@H]2C(N)=O`, the composite z-score is 0.261 in test [1]; 1.24 in test [2]; -0.0128 in test [3]; 0.646 in [4]; 1.46 in test [5]; 1.25 in [6]. The composite z-score in test [7] was 1.26; in test [9], 0.851; in test [10], 0.0972; in test [11] it was 1.54; in test [15], 1.64; in test [17], 0.172. For the same molecule, the results for the composite z-score in test [18], in test [19] and in test [20] were 1.45, 1.02 and 0.0593, respectively. Moreover, the z-score was 1.06 (inactive) in test [8]; 1.37 (inactive) in test [12]; 1.87 (inactive) in [13]; 5.01 (inactive) in [14]; 1.37 (inactive) in test [16].
For `CC(C)CNC(=O)[C@@]1(C)c2ccccc2C(=O)N(Cc2ccccc2)[C@H]1c1ccc(CO)cc1`, the composite z-score in test [1] was 1.69; in test [2], -1.04; in [3] it was -0.206; in test [4] it was -1.42; in test [5], -0.762; in [6], 0.839. Besides, the composite z-score in test [7] is 0.614; in test [9], 0.267; in [10], -0.164; in test [11], -0.579; in [15] it was 3.04; in test [17], 0.0397. The composite z-score in test [18] was -1.79; in test [19] it was -0.643; in test [20] it was -0.285. The z-score in [8] is -1.26 (inactive); in [12] it was -1.79 (inactive); in test [13], -0.849 (inactive); in test [14], -0.879 (inactive); in test [16], -0.483 (inactive).
